PMC12864922, “TDP-43 directly inhibits mRNA accumulation in neurites through modulation of mRNA stability”
Over roughly 9,900 sequences, “r (bound/input frequency ratio)” has its median near 0.7; the highest 2% begin near 6.5. The list comes from a sample in which the highest values are over-represented; it also holds similar and randomly drawn sequences.

B1: ENSMUSG00000029028.33|Lrrc47 (ssRNA)
RNA: GGGAGUUCUACAGUCCGACGAUCGCUUCGAUAUCCGCAUGCUACUGUGGGUGUGCUGUAGGUGUCUGUGUGGGUGUGCUGUAGGUGUCUGUGUAGGUGUGGGUGUGCUGUAGGUGUCUGUGUGGGUGUGCUAGGUGUCUGUAUAGGUGUGGGUGUGCUGUAGAUGUCUGUGUAGGUAUGGGUGUGCUGUAGAUCUUUGUAGGUGUAGGUAUGCUGUAGGUAUCUGGGUGUGGGUAUGCUGUAGAUGUCUGUGUAGGUGUGGAUAUGCUGUAGGUAUCUGGGUGUGCUGUAGGUGUCUGUGUGGCUCUUGCGGUCGCACUAGUGUGGAAUUCUCGGGUGUCAAGG
B2: ENSMUSG00000029028.22|Lrrc47 (ssRNA)
RNA: GGGAGUUCUACAGUCCGACGAUCGCUUCGAUAUCCGCAUGCUAGUAGGUGUCUGUGUGGGUGUGGGUGUGCUGUAGGUGUCUGUGUGGGUGUGGGUGUGCUAUAGGUAUCUGUGGGUGUGCUGUAGGUGUCUGUGUGGGUGUGCUGUAGGUGUCUGUGUAGGUGUGGGUGUGCUGUAGGUGUCUGUGUGGGUGUGCUAGGUGUCUGUAUAGGUGUGGGUGUGCUGUAGAUGUCUGUGUAGGUAUGGGUGUGCUGUAGAUCUUUGUAGGUGUAGGUAUGCUGUAGGUAUCUGGGUGUGGGUAUGCUCUUGCGGUCGCACUAGUGUGGAAUUCUCGGGUGUCAAGG
B3: ENSMUSG00000029028.17|Lrrc47 (ssRNA)
RNA: GGGAGUUCUACAGUCCGACGAUCGCUUCGAUAUCCGCAUGCUACUGACAGGCUCCUGUAGGUGUGGGUGUGCUGUAGGUGUCUGUGUGGGUGUGGGUGUGCUGUAGGUGUCUGUGUGGGUGUGGGUGUGCUAUAGGUAUCUGUGGGUGUGCUGUAGGUGUCUGUGUGGGUGUGCUGUAGGUGUCUGUGUAGGUGUGGGUGUGCUGUAGGUGUCUGUGUGGGUGUGCUAGGUGUCUGUAUAGGUGUGGGUGUGCUGUAGAUGUCUGUGUAGGUAUGGGUGUGCUGUAGAUCUUUGUAGGUGUAGCUCUUGCGGUCGCACUAGUGUGGAAUUCUCGGGUGUCAAGG
B4: ENSMUSG00000029028.14|Lrrc47 (ssRNA)
RNA: GGGAGUUCUACAGUCCGACGAUCGCUUCGAUAUCCGCAUGCUACCACGUGACUGUGGUCCGCUGACAGGCUCCUGUAGGUGUGGGUGUGCUGUAGGUGUCUGUGUGGGUGUGGGUGUGCUGUAGGUGUCUGUGUGGGUGUGGGUGUGCUAUAGGUAUCUGUGGGUGUGCUGUAGGUGUCUGUGUGGGUGUGCUGUAGGUGUCUGUGUAGGUGUGGGUGUGCUGUAGGUGUCUGUGUGGGUGUGCUAGGUGUCUGUAUAGGUGUGGGUGUGCUGUAGAUGUCUGUGUAGGUAUGGGUGUGCUGUCUCUUGCGGUCGCACUAGUGUGGAAUUCUCGGGUGUCAAGG
B5: ENSMUSG00000029028.15|Lrrc47 (ssRNA)
RNA: GGGAGUUCUACAGUCCGACGAUCGCUUCGAUAUCCGCAUGCUAGACUGUGGUCCGCUGACAGGCUCCUGUAGGUGUGGGUGUGCUGUAGGUGUCUGUGUGGGUGUGGGUGUGCUGUAGGUGUCUGUGUGGGUGUGGGUGUGCUAUAGGUAUCUGUGGGUGUGCUGUAGGUGUCUGUGUGGGUGUGCUGUAGGUGUCUGUGUAGGUGUGGGUGUGCUGUAGGUGUCUGUGUGGGUGUGCUAGGUGUCUGUAUAGGUGUGGGUGUGCUGUAGAUGUCUGUGUAGGUAUGGGUGUGCUGUAGAUCUCUCUUGCGGUCGCACUAGUGUGGAAUUCUCGGGUGUCAAGG
B6: ENSMUSG00000029028.18|Lrrc47 (ssRNA)
RNA: GGGAGUUCUACAGUCCGACGAUCGCUUCGAUAUCCGCAUGCUAGGCUCCUGUAGGUGUGGGUGUGCUGUAGGUGUCUGUGUGGGUGUGGGUGUGCUGUAGGUGUCUGUGUGGGUGUGGGUGUGCUAUAGGUAUCUGUGGGUGUGCUGUAGGUGUCUGUGUGGGUGUGCUGUAGGUGUCUGUGUAGGUGUGGGUGUGCUGUAGGUGUCUGUGUGGGUGUGCUAGGUGUCUGUAUAGGUGUGGGUGUGCUGUAGAUGUCUGUGUAGGUAUGGGUGUGCUGUAGAUCUUUGUAGGUGUAGGUAUGCCUCUUGCGGUCGCACUAGUGUGGAAUUCUCGGGUGUCAAGG
B7: ENSMUSG00000029028.27|Lrrc47 (ssRNA)
RNA: GGGAGUUCUACAGUCCGACGAUCGCUUCGAUAUCCGCAUGCUAUAGGUGUCUGUGUGGGUGUGGGUGUGCUAUAGGUAUCUGUGGGUGUGCUGUAGGUGUCUGUGUGGGUGUGCUGUAGGUGUCUGUGUAGGUGUGGGUGUGCUGUAGGUGUCUGUGUGGGUGUGCUAGGUGUCUGUAUAGGUGUGGGUGUGCUGUAGAUGUCUGUGUAGGUAUGGGUGUGCUGUAGAUCUUUGUAGGUGUAGGUAUGCUGUAGGUAUCUGGGUGUGGGUAUGCUGUAGAUGUCUGUGUAGGUGUGGAUAUGCCUCUUGCGGUCGCACUAGUGUGGAAUUCUCGGGUGUCAAGG
B8: ENSMUSG00000029028.16|Lrrc47 (ssRNA)
RNA: GGGAGUUCUACAGUCCGACGAUCGCUUCGAUAUCCGCAUGCUAGGUCCGCUGACAGGCUCCUGUAGGUGUGGGUGUGCUGUAGGUGUCUGUGUGGGUGUGGGUGUGCUGUAGGUGUCUGUGUGGGUGUGGGUGUGCUAUAGGUAUCUGUGGGUGUGCUGUAGGUGUCUGUGUGGGUGUGCUGUAGGUGUCUGUGUAGGUGUGGGUGUGCUGUAGGUGUCUGUGUGGGUGUGCUAGGUGUCUGUAUAGGUGUGGGUGUGCUGUAGAUGUCUGUGUAGGUAUGGGUGUGCUGUAGAUCUUUGUAGCUCUUGCGGUCGCACUAGUGUGGAAUUCUCGGGUGUCAAGG
B9: ENSMUSG00000029028.23|Lrrc47 (ssRNA)
RNA: GGGAGUUCUACAGUCCGACGAUCGCUUCGAUAUCCGCAUGCUAGUCUGUGUGGGUGUGGGUGUGCUGUAGGUGUCUGUGUGGGUGUGGGUGUGCUAUAGGUAUCUGUGGGUGUGCUGUAGGUGUCUGUGUGGGUGUGCUGUAGGUGUCUGUGUAGGUGUGGGUGUGCUGUAGGUGUCUGUGUGGGUGUGCUAGGUGUCUGUAUAGGUGUGGGUGUGCUGUAGAUGUCUGUGUAGGUAUGGGUGUGCUGUAGAUCUUUGUAGGUGUAGGUAUGCUGUAGGUAUCUGGGUGUGGGUAUGCUGUAGCUCUUGCGGUCGCACUAGUGUGGAAUUCUCGGGUGUCAAGG

Target: TDP-43 (Homo sapiens, UniProt Q13148 1-414)
Sequence (Q13148 whole entry): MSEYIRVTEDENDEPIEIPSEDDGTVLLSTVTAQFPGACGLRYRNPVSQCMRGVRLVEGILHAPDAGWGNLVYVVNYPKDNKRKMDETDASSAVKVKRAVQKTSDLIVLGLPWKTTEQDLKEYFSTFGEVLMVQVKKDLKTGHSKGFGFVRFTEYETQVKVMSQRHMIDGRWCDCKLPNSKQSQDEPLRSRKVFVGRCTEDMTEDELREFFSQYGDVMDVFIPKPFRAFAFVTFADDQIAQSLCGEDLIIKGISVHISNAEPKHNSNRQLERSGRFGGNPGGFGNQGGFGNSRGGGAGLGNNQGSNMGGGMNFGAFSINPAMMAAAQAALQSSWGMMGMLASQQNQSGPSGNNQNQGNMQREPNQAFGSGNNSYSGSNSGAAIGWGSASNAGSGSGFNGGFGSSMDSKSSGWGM
Assay: RNA Bind-n-Seq with designed 260-mer pool; 25 mM Tris-HCl, 150 mM KCl, 3 mM MgCl2, BSA (printed 500 mg/mL), 20 units/mL SUPERase IN; pH not stated; 500 nM RNA pool, 1 h, 4 C; TDP-43 5, 50, 500 nM; high values mean tight binding
Conditions: protein: recombinant; tags: SBP (GST cleaved off with PreScission; pGEX-GST-SBP)
Procedure, shortened: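 Streptavidin beads captured recombinant SBP-tagged TDP-43 at 5, 50 or 500 nM, and the beads were incubated for 1 h at 4 °C with 500 nM of an in vitro-transcribed pool of 260-nt 3′ UTR oligos in 25 mM Tris-HCl, 150 mM KCl, 3 mM MgCl2, BSA and SUPERase IN. After washing, bound RNA was eluted with biotin, reverse transcribed, PCR-amplified and sequenced. Binding is reported as R, the mapped-read-normalized abundance of each oligo in the bound sample divided by its abundance in the input. Two independent protein batches served as duplicates.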

Point of comparison: B4, binding signal 6.07 R (bound/input frequency ratio). Against it:
- B1 — lower, 5.4 R (bound/input frequency ratio)
- B2 — lower, 5.37 R (bound/input frequency ratio)
- B3 — higher, 8.61 R (bound/input frequency ratio)
- B5 — higher, 6.93 R (bound/input frequency ratio)
- B6 — lower, 5.03 R (bound/input frequency ratio)
- B7 — lower, 5.47 R (bound/input frequency ratio)
- B8 — higher, 6.62 R (bound/input frequency ratio)
- B9 — lower, 5.87 R (bound/input frequency ratio)
